ELG1 genotoxic: genotoxicity induction in ELG1-luciferase HEK293T cells. HEK293T ELG1-luciferase reporter, luminescence, 16 h. Potency, µM (series often up to 46 µM), inactives show at the highest dose activity change, positive = activation, hits mostly activators. actives 1.3% (n = 330,000); also: % of control where 0% means no effect; nearly all actives have a fitted effect of over 60% in size
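Step 1: seed 2,000 HEK293T ELG1-luciferase cells per well. Step 2: add compound or DMSO, incubate 16 hr at 37 °C. Step 3: ONE-Glo, 30 min at room temperature, read luminescence.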
Rab9 promoter act: Rab9 promoter activation; Huh7 Rab9 promoter-luciferase reporter, luminescence, 24 h; Potency, µM (titrated, usually from 9.22 µM), for the others: at the highest dose activation, negative = inhibition, usual class: activators; actives 2.8% (n = 320,000); also: % of control where 0% means no effect; nearly all actives have a fitted effect of over 60% in size
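Promoter activation is measured as luciferase luminescence in Huh7 cells stably transfected with a Rab9 promoter–luciferase construct, following 24 h compound exposure at 37 °C and 10 min reagent incubation at ambient temperature.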
NPC1 promoter act: activates the NPC1 promoter. AID 485313. Huh7 NPC1 promoter luciferase reporter, 24 h. Potency, µM (highest dose often 9.22 µM), for the others: at the highest dose activation, most hits filed as activators. actives 2.4% (n = 320,000); also: % of control where 0% means no effect; nearly all actives have a fitted effect of over 60% in size
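Huh7 reporter cells (NPC1 promoter driving luciferase) are dosed with compound for 24 h at 37 °C, 5% CO2; luciferase detection reagent is then added and luminescence measured after 10 min at ambient temperature.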
FLuc modulator: firefly luciferase modulation, counter-screen for miR-21 project; P08659; Potency, µM (titrated, usually from 57.5 µM), without a hit: at the highest dose activity change, negative = inhibition, most hits filed as inhibitors; AID 588342; purified FLuc, Km substrates, luminescence inhibition; actives 6.9% (n = 360,000);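 also: plate controls were vehicle for no effect and reference inhibitor for full effect; nearly all actives have a fitted effect of over 55% in size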
Target sequence (P08659 whole entry, looked up): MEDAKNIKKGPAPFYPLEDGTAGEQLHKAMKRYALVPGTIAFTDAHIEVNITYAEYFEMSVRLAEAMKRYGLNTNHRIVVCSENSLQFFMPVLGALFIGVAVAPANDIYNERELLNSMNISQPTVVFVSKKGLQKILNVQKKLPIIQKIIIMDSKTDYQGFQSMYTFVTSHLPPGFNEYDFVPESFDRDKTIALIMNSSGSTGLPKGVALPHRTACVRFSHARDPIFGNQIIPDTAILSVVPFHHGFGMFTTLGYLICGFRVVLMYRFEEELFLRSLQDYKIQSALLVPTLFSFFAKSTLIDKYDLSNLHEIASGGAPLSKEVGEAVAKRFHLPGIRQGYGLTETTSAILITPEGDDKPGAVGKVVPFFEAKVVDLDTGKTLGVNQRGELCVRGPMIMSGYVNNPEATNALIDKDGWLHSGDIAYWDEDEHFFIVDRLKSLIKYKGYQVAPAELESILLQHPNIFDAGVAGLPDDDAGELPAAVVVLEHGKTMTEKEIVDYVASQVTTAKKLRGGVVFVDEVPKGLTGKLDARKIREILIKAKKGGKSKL
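Purified P. pyralis luciferase (10nM final) with 10uM D-luciferin and 10uM ATP (Km levels) in 50mM Tris acetate pH 7.5, 10mM Mg acetate, 0.01% Tween-20, 0.05% BSA; qHTS 6-point titration, ~60 µM downward; luminescence read.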
SMN2 splice enh: enhancers of SMN2 splice variant expression | HEK293 SMN2-luciferase splicing reporter, luminescence, 30-36 h | Potency, µM (top dose mostly 46.1 µM), without a hit: at the highest dose activity change, positive = activation, hits mostly activators | actives 2.8% (n = 210,000); also: % of control where 0% means no effect; nearly all actives have a fitted effect of over 55% in size
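HEK293 cells carry an SMN2 minigene-luciferase reporter in which exon 7 inclusion puts luciferase in frame. Cells were seeded at 2000 cells/well, attached for 10-12 hours, then exposed to compounds for 30-36 hours at 37C before ONE-Glo luminescence.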
An asterisk follows results filed as active; ? = inconclusive; · = not tested or not shown; [ ] = remark or other dose. Shown are actives, neighbours in structure and some others; about 7.4% of the full set was active somewhere. Calls follow the shape of the dose curve; as a rule, active = well fitted curve in the direction sought with a large enough effect; inconclusive = small, poorly fitted or top-dose-only effect, or another doubt; inactive = no such curve, though single readings can be large; an effect the other way counts as inactive or inconclusive. Potency is read from the fitted curve at half-maximal effect.

SMILES	ELG1 genotoxic	Rab9 promoter act	NPC1 promoter act	FLuc modulator	SMN2 splice enh
O=C(CC(=O)c1ccccc1)Nc1cccnc1	6%	-1%	23%	?	4%
Cc1ccc(CNC(=O)CCCOc2cc(=O)n(C)c3ccccc23)o1	?	0%	-10%	-2%	?
CC1CCCC(C)N1C(=O)COC(=O)c1cccs1 (centres undefined)	0%	·	·	·	·
Cc1ccc(NC(=O)c2ocnc2C)cc1Cl	?	3.2µM*	?	12µM*	14µM*
O=C(Nc1ccccc1OC(F)F)c1cccc(S(=O)(=O)N2CCCC2)c1	-1%	0%	6%	1%	·
COc1ccccc1/C=C1\Cc2ccccc2C1=O	?	1%	8%	11µM*	·
Cc1nnc(SCc2cccc3ccccc23)s1	?	?	?	24µM*	·
Cc1nc(-c2cc(-c3ccc(Cl)cc3)no2)cs1	?	0.56µM*	1.1µM*	1.2µM*	·
COc1ccc(C(=O)Nc2ccc3nc(C)sc3c2)cc1OC	23%	?	18%	?	·
CCOC(=O)c1cnc(SCC(=O)c2ccccc2)nc1N	21µM*	1.6µM*	3.2µM*	2.1µM*	13µM*
CCc1ccc(/C=C2\SC(=S)N(CCC(=O)NCCCN3CCOCC3)C2=O)cc1	9%	-14%	15%	6.7µM*	·
CCn1c(O)c(N=Nc2ccc3ccccc3n2)c2ccccc21	5.8µM*	1.1µM*	3.2µM*	3µM*	·
COc1ccc(CN2CC(C(=O)NCCCN3CCCC(C)C3)CC2=O)cc1 (centres undefined)	0%	0%	0%	-1%	·
COc1cccc2sc(NN)nc12	0%	2%	16%	?	5%
Fc1ccc(-c2nc3c(-c4ccccc4)cnn3cc2CCN2CCOCC2)cc1	-2%	-1%	-4%	-22%	·
CC1CCCCC1NC(=O)CSc1nnc(COc2ccccc2Cl)o1 (centres undefined)	1%	3%	3%	21µM*	7%
COc1ccc(CN2CCNC(=O)C2CC(=O)N(C)C2CCOCC2)c(F)c1 (centres undefined)	1%	-1%	1%	1%	·
C[N+](C)([O-])Cc1cc(-c2ccccc2)ccc1O	·	·	·	·	-13%[9.22 µM]
Cc1ccc(NC(=S)NNC(=O)c2nn(C)c(C)c2Cl)cc1	16%	3.2µM*	?	-2%	?
Cc1ccc(Nc2nnc(SCc3cc(=O)n4ccsc4n3)s2)c(C)c1	0%	14%	-2%	-2%	-8%
Cc1cc(-c2ccccc2)nc(N/N=C/c2ccc(O)cc2O)n1	0%	4%	3%	?	·
COc1ccccc1OCc1cc(-c2ccccc2)no1	?	2.5µM*	3.5µM*	9.5µM*	13µM*
N/C(=N\OC(=O)C1CCCCC1)c1ccc(Br)cc1	?	?	19%	9.5µM*	·
CSc1cccc(-c2nnc(NC(=O)c3cccc(N4C(=O)CCC4=O)c3)o2)c1	-10%	-3%	0%	27µM*	·
CCN=c1scc(C)n1/N=C/c1cc(Br)c(O)c(Br)c1	-6%	-1%	-1%	19µM*	?
SMILES	ELG1 genotoxic	Rab9 promoter act	NPC1 promoter act	FLuc modulator	SMN2 splice enh
COc1ccc(COc2cccc(C=O)c2)cc1	-1%	?	?	24µM*	·
Clc1cccc(N/N=C/c2ccc(N3CCOCC3)cc2)c1	15%	?	?	13µM*	?
COc1cc(/C=C/C2=NNC(=O)CC2)cc(OC)c1OC	?	-4%	-3%	-1%	·
CCc1nn2c(=O)c(S(=O)(=O)Nc3ccc(C)c(C)c3)c(C)nc2s1	·	·	·	-6%	-14%
COc1ccc(-n2c(SCC(=O)NCc3ccc(F)cc3)nc3c([nH]c4ccccc43)c2=O)cc1	·	·	·	-3%	·
Cc1ccc2nc(NC(=O)CCn3cccc3)sc2c1	15%	?	23%	-17%	?
Cc1cccc(Nc2nc3c(S(=O)(=O)c4ccc(Br)cc4)nnn3c3ccsc23)c1C	·	·	·	-4%	·

Compound activity as filed in PubChem BioAssay.
